# Source: PubChem BioAssay (NCI)
# Compounds without any hit were thinned out: in the full panel of roughly 79,000, 15% have a hit. Values without a mark were called inactive. The source made the active and inactive calls. No stated cut-off is given here; in the data, active means growth inhibition above about 70%; inactive means the rest.
# Experiments:
# [1] = NCI Yeast Anticancer Drug Screen. Data for the rad50 strain (AID 155);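 further: 0% = growth of vehicle-only cultures of the same strain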; conditions: S. cerevisiae rad50 strain growth inhibition; at 50.0 µM; active compounds read high
# Summary of the method: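 Genetically altered yeast (DNA repair pathway); compound treatment; growth inhibition vs vehicle ctrl.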
# [2] = NCI Yeast Anticancer Drug Screen. Data for the mec2-1 strain (AID 157); conditions: S. cerevisiae mec2-1 strain, at 50.0 µM, active compounds read high
# Summary of the method: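 Mutant yeast (mec2-1) grown with compound; growth inhibition relative to vehicle control reported.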
# [3] = NCI Yeast Anticancer Drug Screen. Data for the sgs1 mgt1 strain (AID 161);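 further: 0% = growth of cultures given vehicle only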; conditions: S. cerevisiae sgs1 mgt1 strain, at 50.0 µM, active compounds read high
# Summary of the method: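 Yeast cells carrying a defined DNA-repair defect were exposed to test compounds. Growth inhibition was measured relative to vehicle-treated controls.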
# [4] = NCI Yeast Anticancer Drug Screen. Data for the cln2 rad14 strain (AID 165);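 further: 0% = growth equal to vehicle treated cultures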; conditions: S. cerevisiae cln2 rad14 strain, at 50.0 µM, active compounds read high
# Summary of the method: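 Readout is yeast growth inhibition versus vehicle-treated controls, using a strain with cln2 and rad14 alterations exposed to compound.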
# [5] = NCI Yeast Anticancer Drug Screen. Data for the bub3 strain (AID 167); conditions: S. cerevisiae bub3 mutant strain, at 50.0 µM, active compounds read high
# Summary of the method: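 Yeast carrying a defined mutation is treated with each compound, and growth is compared with that of vehicle-exposed cells to give inhibition.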
# [6] = NCI Yeast Anticancer Drug Screen. Data for the mlh1 rad18 strain (AID 175); conditions: S. cerevisiae mlh1 rad18 strain growth inhibition; at 50.0 µM; active compounds read high
# Summary of the method: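 Genetically defined yeast (DNA repair-deficient) exposed to compounds; growth inhibition determined relative to vehicle.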
Compound,growth inhibition [1],growth inhibition [2],growth inhibition [3],growth inhibition [4],growth inhibition [5],growth inhibition [6]
CCN(Cc1ccc(CN(CC)C(=O)c2sc3ccccc3c2Cl)cc1)C(=O)c1sc2ccccc2c1Cl,-3.5%,-19.6%,-7.35%,-1.4%,-11.4%,-4.55%
CCCCC(CC)CNCC(CC)CCCC (configuration not stated),33.8%,45.5%,14.8%,40.6%,5.5%,26.1%
CNC(=O)OCc1c(COC(=O)NC)c(-c2ccc(S(C)(=O)=O)cc2)n(C)c1C,49%,-3.3%,-16.2%,5.25%,-10.1%,-42%
COC(=O)C1C=CN(N(C)C)C2=C1C(=O)c1c(O)cccc1C2=O (configuration not stated),86% (active),93% (active),89.2% (active),88.1% (active),89.5% (active),90.2% (active)
O=S(=O)(O)C1=CC(=N/Cl)/C=CC/1=N\Cl,-25.8%,-23.8%,-14.6%,-4.15%,-42%,-25.2%
CCC1=CC(=O)C(CC)=CC1=O,3.05%,25.2%,-2.15%,-23.7%,1.95%,15.6%
CCOP(=O)(OCC)/C(C#N)=C/c1cccc([N+](=O)[O-])c1,-14.2%,2.5%,-4.85%,3.85%,-6.55%,9.25%
O=[N+]([O-])c1ccc(N=C/C=C\Nc2ccc([N+](=O)[O-])cc2)cc1,6.8%,14.8%,11.2%,-13.4%,6.85%,14.8%
Nc1ccnn2c(-c3ccccc3)nnc12,-0.55%,1.85%,-5.7%,4.25%,12.4%,2.35%
Cc1csc2nc(-c3cccs3)nn12,0.75%,-15.4%,7.4%,-1.55%,-7.15%,-9.1%
C/C=C/c1cc(C)cc(C)c1OC(C)CC (configuration not stated),-2.45%,-9.75%,11.4%,-34.5%,-17.9%,10.1%
C[C@@H]1C[C@H]2[C@@H]3CCC4=CC(=O)C=C[C@]4(C)[C@@]3(F)[C@@H](O)C[C@]2(C)[C@@]1(O)C(=O)CO,11.8%,-22.3%,-16.2%,3.45%,-5.1%,28.1%
OC1c2ccccc2CCCC1N1CCCCC1 (configuration not stated),41%,5.35%,27.8%,6.75%,12.1%,16.9%
CCOC(=O)c1nc2ccccc2nc1NCc1ccc(Cl)cc1Cl,6.45%,19%,-24.7%,8%,-16.6%,-30.9%
CCC1CN2CCc3cc(OC)c(OC)cc3C2CC1(O)C#N (configuration not stated),9.9%,18.9%,-5.9%,0.6%,12.8%,39%
CN(C)CCN=C1Nc2ccccc2C(=O)N2CSCC12 (configuration not stated),-3.25%,-1.95%,-8.7%,-1.25%,-15.3%,17.3%
O=C1OC2C3c4ccccc4C(c4c3ccc3ccccc43)C2O1 (configuration not stated),10.1%,10.9%,19.8%,19.7%,24.1%,29.2%
O=C(/C=C(/Nc1ccccc1)c1ccccc1)c1ccccc1,7.3%,11.4%,8.9%,35.5%,15.9%,34.2%
CN(C)c1ccc(/C=N/NC(=O)c2ccccc2NC(=O)C2CC2)cc1,-11.4%,1.4%,27%,-18.8%,24.8%,26.6%
CCc1ccccc1NC(=O)Nc1ccc(C(=O)O)c(O)c1,33.6%,10.2%,27.4%,21.4%,29.8%,26.4%
O=C(O)C1CCC2CCCC21 (configuration not stated),-25.2%,-7.3%,8.95%,-10.9%,-18%,15.5%

Compound,growth inhibition [1],growth inhibition [2],growth inhibition [3],growth inhibition [4],growth inhibition [5],growth inhibition [6]
Cc1nc(-c2ccccc2)[nH]c(=O)c1Cc1cc2c(cc1O)OCC2,21.8%,6.6%,6.9%,-12.2%,-7.85%,8.4%
COC(=O)C(C(=O)C(=O)Nc1ccc(Br)cc1)c1nc2ccc(Cl)cc2[nH]c1=O (configuration not stated),-11%,-5.1%,21.9%,7.05%,-1.55%,2.8%
COc1ccc(N=Cc2ccc(C=Nc3ccc(OC)cc3OC)cc2)c(OC)c1,10.6%,-21.6%,5.15%,7.7%,-5.45%,-1.9%
CN(CC1NCCCC1O)C12CC3CC(CC(C3)C1)C2 (configuration not stated),0.5%,-6.65%,12.4%,12%,7%,-4.35%
CC(=O)[CH-]C(=O)Nc1ccccc1.CC(=O)[CH-]C(=O)Nc1ccccc1.CC[O-].CC[O-].[Ti+4],-16.4%,14.3%,11.3%,21%,12.8%,12.7%
Cc1cc(N2CCOCC2)nc2ccc(Cc3ccc4nc(N5CCOCC5)cc(C)c4c3)cc12,13.5%,-10.2%,-32.2%,-24.2%,-4.65%,-4.4%
C[N+](C)(C)CC(=O)N/N=C(/C=C/c1ccccc1)CC1OC(=O)c2ccccc21 (configuration not stated),-9.65%,-11.4%,-3.5%,16.2%,-7.5%,3.9%
COC(=O)c1sc(=O)n(-c2ccccc2)c1SCc1ccccc1,25.4%,-5.15%,60%,12.9%,30.8%,18.8%
O=C(Nc1ccc(Cl)cc1C(F)(F)F)C(=O)Nn1c(=S)[nH]c2ccccc2c1=O,-5.9%,-15.2%,8.5%,-2.7%,-1.1%,18.9%
ClCC1=NC2C(Cl)C(Cl)C(Cl)C(Cl)C2N1 (configuration not stated),87.8% (active),77% (active),94.7% (active),87.5% (active),75.9% (active),94% (active)
COc1ccc(C(=O)C(CO)Oc2ccccc2OC)cc1OC (configuration not stated),-3.05%,7.5%,-20.2%,4.25%,-13.5%,-1.35%
O=C(On1nnc2ccccc2c1=O)c1ccccc1,29.7%,20.4%,22.8%,-7.25%,-3.25%,12.8%
COc1ccc(/C=C/C2=CC(=O)CC(/C=C/c3ccc(OC)c(OC)c3)C2)cc1OC (configuration not stated),45%,46.5%,28.9%,49.6%,58.6%,43.9%
CCOc1ccc(-c2nnc(Nc3ccc(S(=O)(=O)N4CCCCC4)cc3)s2)cc1,10.3%,9.6%,13.7%,-38%,-2.15%,16.7%
C[C@@H]1CCC[C@H]1C(N)C(=O)O (some centres not stated),-18%,2%,-3.85%,-25.1%,-18.1%,-12.9%
O=C1C(=O)c2ccccc2C(O)=C1c1ccc(Br)cc1,8.85%,-9.5%,-2.8%,-4.9%,-3.65%,-8.9%
N=c1nccnn1O,6.45%,13.2%,-8.2%,10.4%,-6.5%,3.95%
COC(=O)CNC(=O)C1CSC(C)(C)N1 (configuration not stated),-5.9%,-6.65%,-15.7%,-12.2%,-1.05%,-9.15%
Cc1cc(C)c2cnnn2n1,10.1%,-14.1%,0.6%,15.4%,-21.1%,-2.75%
COC1OC2COC1(OCc1ccccc1)C1OC(C)(C)OC21 (configuration not stated),-23.8%,-5.85%,-29.9%,-0.8%,-26.2%,5.35%
CS(=O)CC(=N\N)/C(CS(C)=O)=N/N (configuration not stated),-60%,-20.8%,-19.7%,-21.4%,-1.15%,-5.75%
